# Test results published in the supplement of paper PMC6555819.
# What was measured:
# Assay in all cases: PBM binding z-score (relative to random genomic background probes); higher = stronger binding; sequences stand for … in GC…GCGATTGACAGCGTAGAATGAAGG
# [1] = test system: RARb homodimer (NR concentration 270 nM)
# In short: (§1)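 The probes on custom Agilent 4×180K protein-binding microarrays were double-stranded, with 34-nt variable regions bearing direct-repeat seeds, single-nucleotide variants, half-site ablations and random human genomic background sequences. Incubation lasted 1 h with ligand-free nuclear receptor dimers in PBS pH 7.4, 2% milk, 0.02% Triton X-100, 1 mM DTT, 0.2 mg/mL BSA and 0.4 mg/ml salmon testes DNA. Antibodies against each partner (one per run) detected bound dimers, and fluorescence scans were regression-normalized. Binding z-scores take the random background probes as reference.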
# [2] = test system: RARg:RXRa (NR concentration 270 nM, RXRa partner concentration 90 nM)
# In short: as §1
# [3] = test system: RARg homodimer (NR concentration 270 nM)
# In short: as §1
# [4] = test system: RXRa DBDmut IVT, anti-RXR (DBD mutation: RXRa K156A/R161A, NR concentration 90 nM)
# In short: as §1
# [5] = test system: RXRa homodimer (NR concentration 180 nM)
# In short: as §1
# [6] = test system: THRa:RXRa (NR concentration 90 nM, RXRa partner concentration 90 nM)
# In short: as §1
# [7] = test system: THRa homodimer (NR concentration 90 nM)
# In short: as §1
# [8] = test system: VDR:RXRa (NR concentration 270 nM, RXRa partner concentration 90 nM)
# In short: as §1
# [9] = test system: VDR homodimer (NR concentration 270 nM)
# In short: as §1
Sequence,PBM binding z-score [1],PBM binding z-score [2],PBM binding z-score [3],PBM binding z-score [4],PBM binding z-score [5],PBM binding z-score [6],PBM binding z-score [7],PBM binding z-score [8],PBM binding z-score [9]
CCTTACGGGTCACGAGGTTATATCACGACGAGCG,3.93,6.16,5.48,1.94,7.11,3.77,1.34,5.38,2.09
GGAGCGAGGGCAAAGTTGATAGCATCTGTCGACG,0.881,1.71,1.34,2.06,1.7,0.838,-0.34,0.834,0.99
TCTGCTAGGTCAACGATGGTCCGCTAATCTGCTA,2.94,3.75,4.7,1.2,2.3,2.56,0.713,1.14,-0.413
CGTCCAAGGTCAATGCTAGGTCAGTGATAGCATT,5.15,7.48,6.91,3.87,5.32,4.38,3.02,4.92,3.54
CCGAGTAGGTGATGGGGCATTCAGGCAACGGTGA,0.69,0.024,-0.0731,-0.961,0.074,0.211,-0.0233,-0.461,-0.306
ATCTCTAGGTAAGACTCTGTTCAGTGAAGAACGC,0.515,-0.0818,0.134,0.365,0.0121,0.57,0.576,0.234,-0.00157
TAGCCTCGGTCATGCGGGCCAGTATAGTGTCGGC,1.58,1.57,2.52,-1.04,-0.228,-0.135,-0.62,-0.284,-0.697
CGTCGAAGGTCATAGGAGGTCAGTGAAGACAGAT,5.29,6.92,7.53,3,6.64,5.27,1.39,6.76,3.45
CCTCGGAGGACAACTGGAGGTCAGAGCTGCCAGA,3.7,4.12,4.11,0.362,2.22,2.7,1.3,2.08,1.48
TCTATTAGTTGATTAGGGCGACCGAAACAGCGGA,0.492,0.141,0.348,1.14,0.378,0.191,0.249,0.776,0.212
TCGAGTAGGTTAGGCGGGGCATTCAGCCAACATA,0.241,0.2,-0.0839,-0.0244,0.0673,0.994,-0.341,1.43,0.0165
AGTCAAAGTTCAGGACGAGGAAACGTAAAGCACG,2.85,4.29,4.75,2.81,3.17,2.42,0.288,2.2,1.64
TATACAGGGTTAAAGGCCAGAGTACGAATGTCGA,1.55,2.41,1.59,0.596,3.28,1.56,0.124,2.09,0.851
TAGCCTAGGTCATGCGCGCCAGTATAGTGTCGGC,3.06,4.02,4.19,0.635,3.16,3.17,1.27,2.05,0.448
TCCTGTAGATCAAGCAGGTTAAGAAAGCCTGAGT,0.0843,-0.142,-0.295,0.428,0.45,0.254,-0.566,0.503,0.241
CCTTGGAGGACAGAAGGTCAGAGCTGTCCGCTTT,3.56,3.54,3.38,0.276,1.95,2.22,0.0306,1.12,0.62
CCTACTGGGCCAAAAAGGTCGTTGATGCCGATAA,1.92,1.18,0.763,0.0571,1.38,1.26,-0.297,2.79,1.13
CAAACTAGGTCAGGAGGTCAAAGTCCGCTTCCCG,5.3,6.99,5.98,2.11,5.81,3.97,2.52,5.18,3.61
